This note sets out measurements from PubChem BioAssay AID624139 (Broad Institute, 2012).

Screen size: about 17,000 compounds; about 220 (1.3%) were called active.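 The calls were made as follows: active = spot fluorescence over background significantly raised, with a chance value under 7% in all four replicate spots of the compound; inactive = the rest.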 The full list was thinned out, with actives kept by preference.

The target of this test is Nuclear factor NF-kappa-B p105 subunit (Homo sapiens) (UniProt P19838). The test can be described thus: binders of NF-kB p50 subunit, primary screen, biochemical, small molecule microarray, anti-His fluorescence (AID 624139).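 Also: probe protein is his-tagged human p50 processed subunit at 1 µg/ml.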 The following applies: anti-His fluorescence binding.
Sequence of Nuclear factor NF-kappa-B p105 subunit (Homo sapiens) (P19838 1-433 limits assumed): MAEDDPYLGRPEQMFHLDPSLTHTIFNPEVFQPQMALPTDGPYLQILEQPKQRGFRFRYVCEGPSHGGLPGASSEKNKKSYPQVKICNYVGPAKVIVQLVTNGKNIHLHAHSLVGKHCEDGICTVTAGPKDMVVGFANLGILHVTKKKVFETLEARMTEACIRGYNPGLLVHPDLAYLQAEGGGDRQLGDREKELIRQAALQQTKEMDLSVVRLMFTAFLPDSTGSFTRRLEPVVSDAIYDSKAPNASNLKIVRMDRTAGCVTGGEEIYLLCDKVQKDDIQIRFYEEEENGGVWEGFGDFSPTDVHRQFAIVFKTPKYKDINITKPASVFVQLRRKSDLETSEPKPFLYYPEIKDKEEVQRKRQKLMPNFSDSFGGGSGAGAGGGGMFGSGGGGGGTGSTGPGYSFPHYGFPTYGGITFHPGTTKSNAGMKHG
With `C[C@@H]1CN([C@H](C)CO)C(=O)c2cc(N(C)C)ccc2O[C@@H](C)CCCCO[C@@H]1CN(C)C(=O)CCCN(C)C`, the outcome was inactive.
The same measure for `CC(C)NC(=O)Nc1ccc2c(c1)C(=O)N([C@H](C)CO)C[C@@H](C)[C@H](CN(C)S(C)(=O)=O)O2`: “inactive”.
The same measure for `C[C@@H]1CCCCO[C@H](CN(C)C(=O)Nc2ccccc2)[C@H](C)CN([C@@H](C)CO)C(=O)c2cc(N(C)C)ccc2O1`: “inactive”; for `Cc1noc(C)c1S(=O)(=O)N(C)C[C@@H]1OCCCC[C@H](C)Oc2ccc(NC(=O)NC(C)C)cc2C(=O)N([C@H](C)CO)C[C@@H]1C`: “inactive”; for `O=C(Cn1c(-c2ccccn2)nc2ccccc21)NCCN1CCOCC1`: “inactive”.
The result for `C[C@@H]1CCCCO[C@@H](CN(C)C)[C@@H](C)CN([C@H](C)CO)C(=O)c2cc(N(C)C)ccc2O1` reads “inactive”; that for `Cc1cccc(NC(=O)CN2C(=O)CNC2=O)c1`, “inactive”.
Regarding `CC(C)NC(=O)N(C)C[C@H]1OCCCC[C@H](C)Oc2ccc(NC(=O)CCC(F)(F)F)cc2C(=O)N([C@H](C)CO)C[C@H]1C`, the call was inactive.
Consider `C[C@H](CO)N1C[C@H](C)[C@@H](CN(C)C(=O)Nc2cccc3ccccc23)OCCCC[C@H](C)Oc2ccc(N(C)C)cc2C1=O`, for which the molecule was classed as active.
The same measure for `COCCCNC(=O)[C@@]1(C)c2ccccc2C(=O)N(Cc2ccc(OC(F)(F)F)cc2)[C@H]1c1ccc(CO)cc1`: “inactive”; for `C[C@@H]1CN([C@@H](C)CO)C(=O)c2cc(NC(=O)Nc3ccc4c(c3)OCO4)ccc2O[C@@H](C)CCCCO[C@@H]1CN(C)Cc1ccccc1`: “inactive”; for `Cc1sc2nc(SCC(=O)Nc3ccccc3C(F)(F)F)nc(N)c2c1C`: “inactive”.
The result for `COc1ccc(CN(C)C[C@H]2Oc3ccc(NC(=O)CCN4CCOCC4)cc3C(=O)N([C@@H](C)CO)C[C@H]2C)cc1` reads “inactive”; that for `CC(C)NC(=O)Nc1ccc2c(c1)C(=O)N([C@H](C)CO)C[C@H](C)[C@H](CN(C)C(=O)CCC(F)(F)F)OCCCC[C@H](C)O2`, “inactive”.
`COc1ccc(S(=O)(=O)N(C)C[C@H]2Oc3ccc(NC(=O)CCC(F)(F)F)cc3CC(=O)N([C@H](C)CO)C[C@@H]2C)cc1`: the result was inactive.
The same measure for `C[C@H](CO)N1C[C@H](C)[C@@H](CN(C)C(=O)Nc2ccccc2)Oc2ccc(N(C)C)cc2C1=O`: “inactive”.
Consider `C[C@H]1CN([C@@H](C)CO)C(=O)Cc2cc(NC(=O)Nc3ccc(F)cc3)ccc2O[C@@H]1CN(C)C(=O)NC1CCCCC1`, for which the molecule was called inactive.
Consider `CCC1(C)C(=O)C=C2C(=COC(C)=C2C)C1O` (stereo not given), for which the outcome was inactive.
The result for `CCOC(=O)c1sc(NC(=S)Nc2ccc3c(c2)OCCO3)c(C(=O)OCC)c1C` reads “inactive”.
The same measure for `COc1ccc([Si](C)(C)[C@@H]2[C@@H](CCO)O[C@]3(C(=O)N(Cc4ccccc4)c4ccc(N5CCC5=O)cc43)[C@H]2C)cc1`: “inactive”.
The result for `COc1cc(/C(C)=C/C(C)=C\C(=O)O)oc(=O)c1C` reads “inactive”; that for `C[C@@H]1CN([C@@H](C)CO)C(=O)Cc2cc(NC(=O)Cc3ccccc3)ccc2O[C@@H]1CN(C)C(=O)Nc1ccc2c(c1)OCO2`, “inactive”; that for `C[C@H](CO)N1C[C@H](C)[C@H](CN(C)C(=O)NC2CCCC2)Oc2ncc(-c3ccc(F)cc3)cc2C1=O`, “inactive”.
Turning to `Cc1ccc(C(=O)NCCNS(=O)(=O)c2ccccc2)cc1`, the outcome was inactive.
The same measure for `C[C@H](CO)N1C[C@H](C)[C@H](CN(C)C(=O)CCC(F)(F)F)OCCCC[C@H](C)Oc2ccc(NS(C)(=O)=O)cc2C1=O`: “inactive”.
The result for `C[C@@H]1CN([C@H](C)CO)C(=O)CCCn2cc(nn2)CO[C@@H]1CN(C)Cc1ccc2cccnc2c1` reads “inactive”.
Consider `Cc1nc(SCC(=O)N2c3ccccc3Sc3ccccc32)nc2c1CCCC2`, for which the result was inactive.
The result for `C[C@@H]1CN([C@@H](C)CO)C(=O)c2cc(NS(=O)(=O)c3ccccc3)ccc2O[C@@H](C)CCCCO[C@H]1CN(C)C(=O)C1CCCCC1` reads “inactive”; that for `Cc1ccc(N(C(C)C(=O)Nc2ccc(Br)cc2F)S(C)(=O)=O)cc1C` (stereo not given), “inactive”.
The result for `C[C@@H]1CCCCO[C@H](CN(C)C(=O)Nc2ccccc2)[C@H](C)CN([C@H](C)CO)C(=O)c2cc(NC(=O)Nc3ccccc3)ccc2O1` reads “inactive”.
The same measure for `Cc1c(C(=O)NC(=S)NCc2cccnc2)oc2ccccc12`: “inactive”; for `C[C@H](CO)N1C[C@H](C)[C@@H](CN(C)Cc2ccncc2)Oc2ccc(NC(=O)Nc3ccccc3)cc2C1=O`: “inactive”; for `C#Cc1ccc([C@H]2C=C(C(=O)O)O[C@@H](OCC)[C@@H]2CCCO)cc1`: “inactive”.
For `O=c1c(-c2ccc(O[C@@H]3O[C@H](CO)[C@@H](O)[C@H](O)[C@H]3O)cc2)coc2c([C@@H]3O[C@H](CO)[C@@H](O)[C@H](O)[C@H]3O)c(O)cc(O)c12`, the molecule was classed as inactive.
The result for `C[C@@H]1CN([C@@H](C)CO)C(=O)c2cccc(NC(=O)Nc3ccc(F)cc3)c2O[C@H]1CN(C)C(=O)Nc1ccc(F)cc1` reads “inactive”.
The same measure for `O=C1O[C@@H](c2ccccc2)[C@@H](c2ccccc2)N2[C@@H](c3ccccc3OCCO)[C@]3(C(=O)Nc4ccc(C#CC5(O)CCCCCC5)cc43)[C@@H](C(=O)N3CCCCCCC3)[C@H]12`: “inactive”.
The result for `Cc1cc(O)c2c(c1)C(=O)OC2c1c(O)cccc1O` (stereo not given) reads “inactive”.
Turning to `C[C@H](CO)N1C[C@H](C)[C@@H](CN(C)Cc2cccc3c2OCCCO3)OCc2cn(nn2)CCCC1=O`, the molecule was classed as inactive.
`C[C@@H]1CN([C@H](C)CO)C(=O)c2cccc(NC(=O)Nc3ccc(C(F)(F)F)cc3)c2O[C@H]1CN(C)S(=O)(=O)c1ccc(Cl)cc1`: the result was inactive.
The same measure for `CCOc1ccc(-c2cn(S(=O)(=O)c3cccc4nsnc34)nc2N)cc1`: “inactive”; for `C[C@@H]1CCCCO[C@H](CN(C)C(=O)C2CCCCC2)[C@@H](C)CN([C@@H](C)CO)C(=O)c2cc(NC(=O)Nc3ccccc3)ccc2O1`: “active”; for `C[C@@H]1CCCCO[C@@H](CN(C)C(=O)Nc2ccccc2)[C@@H](C)CN([C@H](C)CO)C(=O)c2cc(NC(=O)Nc3ccc(F)cc3)ccc2O1`: “inactive”.
The same measure for `COc1ccccc1NC(=O)c1ccc(OCC(=O)O)cc1`: “inactive”; for `O=c1c2ccccc2[nH]c(=S)n1CCN1CCC(=C(c2ccc(F)cc2)c2ccc(F)cc2)CC1`: “active”; for `CCCCc1nn(-c2ccccc2C(F)(F)F)c(=O)n1Cc1ccc(-c2ccccc2S(=O)(=O)NC(=O)c2sccc2C)cc1`: “active”.
